The values below come from PubChem BioAssay.

The target in assay [1] is ATP-dependent translocase ABCB1 (Homo sapiens) (UniProt P08183). Put plainly: MDR1 (ABCB1) efflux transporter inhibition, cell-based (AID 377; in the data active = fluorescence slope change above about 50%). The settings on record: MDR1-expressing cells, fluorescent substrate accumulation slope; stronger effect = higher value; concentration not given here.
The nature of assay [2]: polyglutamine-triggered caspase-3 activation inhibitors, cell-based (AID 1583). Particulars: polyglutamine-induced caspase-3 activation, cell assay; stronger effect = higher value;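 tested at 10 µM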.
Assay [3] can be described thus: suppressors of polyQ aggregation in yeast, 75Q-TubU reporter (AID 1593). The settings on record: Yeast 75Q polyglutamine aggregation reporter.
Assay [4] in a line: rescue of polyQ-huntingtin neuronal dysfunction in worms, whole organism, C. elegans mechanosensory neurons, N-terminal huntingtin (AID 1599). The settings on record: touch response, stronger effect = higher value.
The nature of assay [5]: inhibitors of mitochondrial cytochrome c release, biochemical, purified mitochondria (AID 1603).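 Note: mouse liver mitochondria challenged with calcium chloride; signal normalized to the plate average as 100%.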 The settings on record: stronger effect = lower value.
Assay [6] can be described thus: inhibitors of polyQ protein aggregation (AID 1604). Particulars: polyglutamine-induced protein aggregation inhibition assay; stronger effect = higher value; tested at 2.5 µM.
The nature of assay [7]: enhancers of glutamate uptake in motor neurons, MN-1 cell line (AID 1612).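 Note: tested at 1 µM final; 0% = mean of DMSO vehicle wells on each plate; positive means more glutamate uptake than control and negative means less.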 Particulars: MN-1 motor neuron cells, stronger effect = higher value.
Assay [8] in a line: reducers of polyQ inclusions in PC12 cells, cell-based, NGF-treated PC12, GFPQ80 (AID 1614).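 Note: lower means fewer inclusions and 0 means no inclusions at all.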 Particulars: PC12 NGF-treated GFP-polyQ80 inclusion reduction.
Assay [9] can be described thus: suppressors of polyglutamine aggregation in yeast, 75Q-TubH (AID 1616). Particulars: S. cerevisiae 75Q-TubH polyglutamine aggregation suppression; stronger effect = higher value.
Assay [10] in a line: hESC survival regulators, cell-based (AID 493140).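 Note: cells exposed to compounds for four days before counting.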 Particulars: human embryonic stem cell survival screen; stronger effect = higher value.

Results filed as inconclusive are left out. For some assays here: Potency and affinity values are given separately. The source made the active and inactive calls. Unless noted, the rule behind the calls is not given here.

ATP-dependent translocase ABCB1 (Homo sapiens), sequence (P08183 whole entry, looked up): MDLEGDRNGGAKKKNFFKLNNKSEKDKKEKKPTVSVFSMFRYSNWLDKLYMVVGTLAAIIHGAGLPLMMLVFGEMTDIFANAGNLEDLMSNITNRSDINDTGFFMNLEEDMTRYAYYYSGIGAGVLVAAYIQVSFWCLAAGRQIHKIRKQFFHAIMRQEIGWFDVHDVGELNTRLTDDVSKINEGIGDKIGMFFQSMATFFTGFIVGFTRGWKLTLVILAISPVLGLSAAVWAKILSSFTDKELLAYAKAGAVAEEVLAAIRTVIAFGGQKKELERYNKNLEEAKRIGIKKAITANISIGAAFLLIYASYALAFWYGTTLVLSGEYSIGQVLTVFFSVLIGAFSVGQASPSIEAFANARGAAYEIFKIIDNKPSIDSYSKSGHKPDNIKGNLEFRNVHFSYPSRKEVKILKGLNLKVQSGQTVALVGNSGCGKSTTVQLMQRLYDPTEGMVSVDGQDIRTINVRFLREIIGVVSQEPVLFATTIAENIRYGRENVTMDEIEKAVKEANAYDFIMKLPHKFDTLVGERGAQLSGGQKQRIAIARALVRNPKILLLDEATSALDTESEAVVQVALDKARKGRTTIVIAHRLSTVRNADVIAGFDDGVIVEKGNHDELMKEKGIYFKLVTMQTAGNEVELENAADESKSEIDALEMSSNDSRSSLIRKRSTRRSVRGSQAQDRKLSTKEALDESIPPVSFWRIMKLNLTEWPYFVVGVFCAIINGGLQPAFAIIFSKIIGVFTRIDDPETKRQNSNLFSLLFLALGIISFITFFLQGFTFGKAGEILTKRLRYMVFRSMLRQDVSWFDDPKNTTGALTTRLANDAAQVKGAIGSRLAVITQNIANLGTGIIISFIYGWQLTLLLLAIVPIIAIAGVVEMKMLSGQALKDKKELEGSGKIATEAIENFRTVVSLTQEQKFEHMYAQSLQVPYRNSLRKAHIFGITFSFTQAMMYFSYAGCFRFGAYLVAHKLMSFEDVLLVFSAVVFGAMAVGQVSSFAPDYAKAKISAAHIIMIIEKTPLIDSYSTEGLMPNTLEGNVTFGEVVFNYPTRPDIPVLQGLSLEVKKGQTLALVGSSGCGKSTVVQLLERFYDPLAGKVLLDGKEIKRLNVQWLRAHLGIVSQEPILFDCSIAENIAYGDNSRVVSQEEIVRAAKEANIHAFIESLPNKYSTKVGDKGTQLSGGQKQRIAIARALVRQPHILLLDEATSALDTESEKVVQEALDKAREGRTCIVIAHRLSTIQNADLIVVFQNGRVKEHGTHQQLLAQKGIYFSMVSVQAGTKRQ

Turning to `Cc1ccc(C(=O)c2ccc(CC(=O)O)n2C)cc1`, the fluorescence slope change in assay [1] was 69.6% (active). In addition, the inhibition (as a rule, the drop in the measured response relative to a control, in per cent) in assay [2] was 3.78%. Also, the score in [3] was determined as 1.04. The molecule further displayed a rescue above control in [4] of -3.75. In [5], the cytochrome c release ratio came out at 1.04. This molecule came in with an inhibition of aggregation in [6] of 23.8%. Also, the glutamate uptake change in assay [7] amounted to 12.3%. Besides, in assay [8], the inclusion score stood at 2. In addition, in [9], the aggregation suppression score was 0.801. In addition, the survival in assay [10] is 3.83 (inactive).

In the case of `NS(=O)(=O)c1cc2c(cc1Cl)NC(C(Cl)Cl)NS2(=O)=O` (stereo not given), the fluorescence slope change in [1] is 24.8% (inactive). Moreover, the inhibition in assay [2] was 12.2%. This molecule displayed a score in [3] of 1.03. In assay [4], the rescue above control worked out at 12.5. In addition, the cytochrome c release ratio in [5] amounted to 1.13. In assay [6], this molecule yielded an inhibition of aggregation of 79.6%. In addition, in [7], the glutamate uptake change is -0.6%. The molecule further returned an inclusion score in assay [8] of 2. In addition, the aggregation suppression score in [9] is 1.17. Besides, in assay [10], the survival was 3.33 (inactive).

`Cc1c(N(C)CS(=O)(=O)O)c(=O)n(-c2ccccc2)n1C`: the fluorescence slope change in assay [1] was 12.6% (inactive). Moreover, the inhibition in [2] was -33.9%. In assay [3], this molecule yielded a score of 1.22. Besides, the rescue above control in [4] amounted to 6.62. Also, the cytochrome c release ratio in assay [5] is 0.55. The inhibition of aggregation in assay [6] was determined as 94.4%. For the same molecule, in [7], the glutamate uptake change was -8.12%. Moreover, the inclusion score in assay [8] was 2. In assay [9], this molecule showed an aggregation suppression score of 1.09. In addition, in [10], the survival is 3.25 (inactive).

For `Nc1cc(-c2ccncc2)c[nH]c1=O`, the fluorescence slope change in [1] is 8.3% (inactive). In addition, the inhibition in [2] is -0.86%. This molecule returned a score in assay [3] of 1.14. The rescue above control in [4] is 4.19. Also, the cytochrome c release ratio in assay [5] came out at 0.91. Further, the inhibition of aggregation in [6] amounted to 17.8%. For the same molecule, the glutamate uptake change in assay [7] stood at 12.5%. The molecule further came in with an inclusion score in [8] of 2. Besides, the aggregation suppression score in assay [9] was found to be 1.17. The survival in assay [10] is 2.67 (inactive).

Take `NC(N)=NCCN1CCCCCCC1`: the fluorescence slope change in assay [1] was 125% (active). Moreover, the inhibition in assay [2] was 22.4%. In addition, in assay [3], the score came out at 1.49. In assay [4], this molecule showed a rescue above control of -4.52. Further, the cytochrome c release ratio in assay [5] came out at 1.17. The inhibition of aggregation in assay [6] is 35.2%. Also, in assay [7], the glutamate uptake change is -19.4%. Besides, in assay [8], the inclusion score was 2. Moreover, the aggregation suppression score in assay [9] was determined as 1.06. Also, the survival in assay [10] was 13.9 (inactive).

For the molecule `Cc1c(NC(=O)c2cccnc2)c(=O)n(-c2ccccc2)n1C`, the fluorescence slope change in assay [1] was 25.2% (inactive). In assay [2], the inhibition came to 13.7%. Besides, in assay [3], the score was found to be 1.39. Besides, in assay [4], the rescue above control was -0.65. In addition, the cytochrome c release ratio in [5] was 0.9. In assay [6], this molecule registered an inhibition of aggregation of 85.9%. Further, the glutamate uptake change in [7] is -15.2%. This molecule yielded an inclusion score in assay [8] of 2. The molecule further gave an aggregation suppression score in assay [9] of 1.3. For the same molecule, the survival in assay [10] was 16.6 (inactive).

In the case of `CCCCC1(COC(=O)CCC(=O)O)C(=O)N(c2ccccc2)N(c2ccccc2)C1=O`, the fluorescence slope change in [1] is 4.7% (inactive). In assay [2], the inhibition was 9.48%. This molecule yielded a score in assay [3] of 1.11. Further, the rescue above control in assay [4] is 9.03. Further, the cytochrome c release ratio in [5] came to 1.09. Also, the inhibition of aggregation in assay [6] is 57.1%. Also, in [7], the glutamate uptake change was -2.57%. This molecule came in with an inclusion score in [8] of 2. In assay [9], this molecule displayed an aggregation suppression score of 0.747. The survival in assay [10] is 3.58 (inactive).

Regarding `CCCCOc1ccc(OCCCN2CCOCC2)cc1`, the fluorescence slope change in [1] is 29.5% (inactive). Also, in assay [2], the inhibition is 9.28%. In [3], the score was found to be 1.09. This molecule also returned a rescue above control in [4] of 8.67. For the same molecule, in assay [5], the cytochrome c release ratio came out at 0.73. In addition, in assay [6], the inhibition of aggregation was 65%. For the same molecule, in assay [7], the glutamate uptake change was 6.69%. In [8], the inclusion score stood at 2. Also, the aggregation suppression score in assay [9] worked out at 1.24. In addition, the survival in [10] was 2 (inactive).

As to `CO[C@]12C[C@@H](COC(=O)c3cncc(Br)c3)CN(C)[C@@H]1Cc1cn(C)c3cccc2c13`, the fluorescence slope change in [1] is 159% (active). Further, the inhibition in [2] was found to be 2.79%. The score in assay [3] amounted to 0.99. Further, in assay [4], the rescue above control is 12.5. For the same molecule, the cytochrome c release ratio in [5] was determined as 0.85. In assay [6], this molecule returned an inhibition of aggregation of 65.4%. For the same molecule, the glutamate uptake change in [7] stood at 6.29%. In [8], this molecule yielded an inclusion score of 2. Besides, the aggregation suppression score in assay [9] was found to be 1.56. In addition, the survival in assay [10] is 7.92 (inactive).

In the case of `CC(C)(Oc1ccc(Cl)cc1)C(=O)O`, the fluorescence slope change in assay [1] was 21.7% (inactive). Besides, in assay [2], the inhibition is 17.7%. The score in assay [3] was 1.27. The molecule also displayed a rescue above control in assay [4] of 11.6. Moreover, the cytochrome c release ratio in [5] is 1.13. For the same molecule, in assay [6], the inhibition of aggregation was 38.2%. The glutamate uptake change in assay [7] is 12.1%. The molecule also registered an inclusion score in [8] of 2. This molecule gave an aggregation suppression score in assay [9] of 1.01. Moreover, the survival in assay [10] is 4.75 (inactive).

Consider `O=C(O)c1ccccc1Nc1cccc(C(F)(F)F)c1`, for which the fluorescence slope change in [1] was 92.3% (active). Besides, in assay [2], the inhibition is -0.73%. Besides, in assay [3], the score is -0.37. In [4], this molecule gave a rescue above control of 3.52. Further, the cytochrome c release ratio in [5] came to 1.3. This molecule also came in with an inhibition of aggregation in assay [6] of 73.1%. Further, the glutamate uptake change in assay [7] is -15.4%. Also, the inclusion score in assay [8] stood at 2. The aggregation suppression score in assay [9] is -0.092. Besides, in assay [10], the survival was 25.2 (inactive).
